This is an account of results in PubChem BioAssay (NCATS).

What all share (assay): qHTS profiling for inhibitors of Plasmodium falciparum proliferation (AID 504749); note: nearly all actives have a fitted effect of over 60% in size
Common to all, as to conditions: P. falciparum in erythrocytes, SYBR Green DNA, 72 h; series mostly up to 28.7 µM
For orientation: qHTS replaces the single test concentration by a dilution series.

One assay concerns CP266. The procedure, abridged: (§1)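 Three-day growth assay of blood-stage parasites in erythrocytes (0.3% parasitemia, 2.5% hematocrit) at 37 C, 5% CO2, quantified by SYBR Green DNA staining after overnight detergent lysis.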
Another assay deals with CP268. The essentials:
as §1

The subject of the next assay is CP269. The essentials: as §1
The subject of another assay is CP286. The essentials: as §1
Another assay has as its system CP291. The procedure, abridged: as §1
The test system of another assay is CP297. The essentials: as §1
The subject of the next assay is CP305. The procedure, abridged: as §1
The next assay concerns CP315. The essentials:
as §1

The subject of the next assay is CP325. The procedure, abridged: as §1
A further assay concerns CP329. The essentials: as §1
Another assay concerns DFO2036. The essentials: as §1
The subject of another assay is DIV30. The essentials:
as §1

For a further assay, the system named is Dd2. The essentials: as §1
A further assay deals with ECU. The essentials:
as §1

Another assay deals with FAB9. The essentials: as §1
A further assay concerns HB3. The procedure, abridged:
as §1

A further assay has as its system CP335. The procedure, abridged:
as §1

The next assay relates to DIV14. The procedure, abridged:
as §1

For the next assay, the system named is DIV17. The procedure, abridged: as §1
The next assay deals with GB4. The procedure, abridged: as §1

Inconclusive results are not listed. Activity calls are given as the source filed them. Calls come from the whole dose curve; as a rule, active = well fitted inhibition curve with a large enough effect; inconclusive = small, poorly fitted or top-dose-only effect; inactive = flat fitted curve, though single readings scatter.
Potency is the fitted concentration of half-maximal effect.

In the case of `c1ccc2c(c1)OCC(C1=NCCN1)O2` (stereo unspecified), the Potency result in the assay with CP266, in the assay with CP268, with CP269, in the assay on CP286, in the assay with CP291 and in the assay on CP297 was “inactive” each time. In addition, the Potency result in the assay on CP305, in the assay with CP315, in the assay with CP325, with CP329, in the assay with DFO2036 and in the assay with DIV30 was “inactive” in each case. For the same compound, the Potency entry in the assay on Dd2, in the assay on ECU, in the assay with FAB9 and in the assay with HB3 was “inactive” each time.

As to `Fc1ccc(C(OCCN2CCN(CCCc3ccccc3)CC2)c2ccc(F)cc2)cc1`, the Potency with CP269 was 15.1 µM (active); in the assay with CP286 it was 11.2 µM (active); with CP291, 10.7 µM (active); in the assay on CP305 it was 10.7 µM (active); with CP325, 15.1 µM (active); in the assay on CP335, 9.53 µM (active). Also, the Potency in the assay on DFO2036 was 11.2 µM (active); in the assay on DIV14, 10.7 µM (active); in the assay with DIV17, 10.7 µM (active); in the assay with ECU it was 10 µM (active); with GB4, 15.1 µM (active); in the assay with HB3, 8.91 µM (active).

`NCC(O)c1ccc(O)cc1` (stereo unspecified): the Potency result with CP268, in the assay on CP269, in the assay on CP286, with CP291, in the assay with CP297 and in the assay with CP305 was “inactive” each time. In addition, the Potency result in the assay on CP315, in the assay with CP325, with CP329, in the assay with CP335, with DFO2036 and in the assay on DIV17 was “inactive” in each case. Besides, the Potency entry in the assay with DIV30, with Dd2, in the assay with ECU, in the assay with FAB9, with GB4 and in the assay with HB3 was “inactive” each time.

`CC(C)(N)Cc1ccc(Cl)cc1`: the Potency entry in the assay on CP266, in the assay with CP269, with CP286, in the assay with CP291, in the assay on CP315 and with CP325 was “inactive” in each case. The Potency entry in the assay on DFO2036, in the assay on DIV17, in the assay with DIV30, in the assay with ECU, with FAB9 and in the assay with HB3 was “inactive” in each case. Moreover, the Potency in the assay on GB4 is 8.49 µM (active).

With `CCCC1CCCCN1` (stereo unspecified), the Potency result in the assay on CP268, in the assay with CP269, with CP286, in the assay on CP291, in the assay on CP297 and in the assay on CP305 was “inactive” throughout. Also, the Potency result with CP315, in the assay on CP325, in the assay on CP329, with CP335, in the assay with DFO2036 and with DIV14 was “inactive” each time. Moreover, the Potency entry with DIV17, in the assay with DIV30, in the assay with Dd2, with ECU, in the assay with FAB9 and with GB4 was “inactive” in each case. For the same compound, the Potency entry in the assay with HB3 is “inactive”.

As to `c1ccc2c(c1)Nc1ccccc1S2`, the Potency entry in the assay with CP266, in the assay with Dd2 and in the assay on FAB9 was “inactive” in each case. The Potency in the assay on CP335 is 8.49 µM (active); with DIV14 it was 6.75 µM (active); in the assay with DIV17 it was 7.57 µM (active); in the assay with GB4, 3.79 µM (active).

With `Cc1cccc(C)c1NC1=NCCCS1`, the Potency result with CP266, in the assay with CP315, in the assay on ECU, with FAB9 and in the assay on HB3 was “inactive” in each case. Also, the Potency in the assay on Dd2 is 12.6 µM (active); with GB4, 8.49 µM (active).

Consider `C=C(C)[C@H]1Cc2c(ccc3c2O[C@@H]2COc4cc(OC)c(OC)cc4[C@@H]2C3=O)O1`, for which the Potency entry in the assay with CP266, in the assay with CP268, with CP286, with CP297, with CP305 and in the assay on CP315 was “inactive” throughout. Moreover, the Potency entry with CP325, in the assay on CP329, with DFO2036, in the assay on Dd2, in the assay on ECU and in the assay on FAB9 was “inactive” in each case. Further, the Potency entry in the assay with HB3 is “inactive”.

As to `Cc1ccc(S(=O)(=O)N[C@@H](CCCCN)C(=O)CCl)cc1`, the Potency result in the assay with CP266, with CP268, in the assay on CP269, in the assay on CP297, in the assay with CP315 and in the assay with DIV30 was “inactive” each time. Moreover, the Potency entry with FAB9 was “inactive”.

Take `COc1ccc(C(=O)c2c(C)n(CCN3CCOCC3)c3ccccc23)cc1`: the Potency result in the assay with CP268, in the assay with CP269, in the assay on CP286, in the assay on CP291, with CP297 and with CP305 was “inactive” in each case. For the same compound, the Potency result in the assay on CP315, in the assay on CP325, in the assay on CP329, in the assay on CP335, with DFO2036 and in the assay with DIV30 was “inactive” throughout. Further, the Potency entry with Dd2, in the assay with ECU, in the assay with FAB9 and with HB3 was “inactive” each time.

For `O=c1[nH]c2ccccc2n1C1CCN(CCCC(c2ccc(F)cc2)c2ccc(F)cc2)CC1`, the Potency entry in the assay on CP266, in the assay with CP268, in the assay on CP291, in the assay with CP305, in the assay with CP329 and in the assay with DFO2036 was “inactive” in each case. The Potency result in the assay with DIV14, with DIV17, in the assay on DIV30, in the assay on ECU, with FAB9 and with GB4 was “inactive” in each case. In addition, the Potency was 11.2 µM (active) with CP286, 13.5 µM (active) in the assay on CP335, 7.94 µM (active) in the assay with Dd2 and 10 µM (active) in the assay on HB3.

For the compound `CC(C)=CC1C(C(=O)OCc2cccc(Oc3ccccc3)c2)C1(C)C` (stereo unspecified), the Potency entry with CP266, with CP268, in the assay with CP269, in the assay with CP291, with CP297 and with CP305 was “inactive” each time. Moreover, the Potency entry with CP315, with CP325, with CP329, in the assay with CP335, in the assay with DFO2036 and in the assay with DIV14 was “inactive” throughout. The Potency entry in the assay on DIV17, in the assay with ECU, with FAB9, in the assay on GB4 and in the assay on HB3 was “inactive” throughout.

Regarding `CCCN1CCC[C@@H]2Cc3[nH]ncc3C[C@H]21`, the Potency result in the assay on CP266, in the assay with CP268, in the assay on CP269, with CP291, in the assay on CP297 and with CP305 was “inactive” each time. The Potency entry with CP315, in the assay with CP325, in the assay on CP329, in the assay with CP335, with DIV14 and with DIV17 was “inactive” each time. For the same compound, the Potency entry in the assay on DIV30 and in the assay with GB4 was “inactive” in each case.

`CN(C)CCc1ccc(O)cc1`: the Potency entry with CP268, in the assay with CP269, in the assay with CP286, with CP291, in the assay on CP297 and in the assay on CP305 was “inactive” in each case. In addition, the Potency entry in the assay with CP315, with CP325, in the assay on CP329, in the assay with CP335, in the assay with DFO2036 and in the assay on DIV14 was “inactive” in each case. The Potency entry in the assay on DIV17, with DIV30, with Dd2, in the assay with ECU, in the assay with FAB9 and in the assay on GB4 was “inactive” each time. The Potency entry in the assay with HB3 was “inactive”.

Regarding `CN1C[C@H](CNC(=O)OCc2ccccc2)C[C@@H]2c3cccc4c3c(cn4C)C[C@H]21`, the Potency in the assay on CP286 was 8.91 µM (active); with CP335 it was 6.75 µM (active); with DFO2036 it was 8.91 µM (active); in the assay with DIV14 it was 8.49 µM (active); in the assay on DIV17, 15.1 µM (active); in the assay on DIV30, 15.1 µM (active). The Potency was 7.94 µM (active) in the assay on Dd2, 11.2 µM (active) with ECU and 8.49 µM (active) in the assay on GB4. Besides, in the assay with FAB9, the Potency result was “inactive”.

As for `CCN(CC)CCN1C(=O)CN=C(c2ccccc2F)c2cc(Cl)ccc21`, the Potency result with CP266, with CP268, in the assay with CP269, with CP286, with CP297 and in the assay with CP305 was “inactive” each time. The Potency entry in the assay on CP315, in the assay on CP325, in the assay on DFO2036, with DIV17, with DIV30 and with ECU was “inactive” throughout. Besides, the Potency result in the assay with FAB9 and in the assay with HB3 was “inactive” each time.

For `N[C@@H](Cc1ccc(N(CCCl)CCCl)cc1)C(=O)O`, the Potency entry with CP266, in the assay with CP268, with CP291, with CP297, with CP305 and in the assay with CP315 was “inactive” in each case. The Potency entry with CP325, in the assay on CP329, with DIV30 and with FAB9 was “inactive” in each case. Further, the Potency is 10.7 µM (active) in the assay on DIV14, 15.1 µM (active) with DIV17, 12.6 µM (active) in the assay with Dd2 and 15.1 µM (active) in the assay with GB4.

Turning to `COc1ccc(C(CN(C)C)C2(O)CCCCC2)cc1` (stereo unspecified), the Potency result in the assay on CP268, in the assay with CP269, in the assay with CP286, in the assay on CP291, in the assay on CP305 and with CP315 was “inactive” in each case. For the same compound, the Potency result in the assay on CP329, in the assay with DFO2036, in the assay on DIV14, in the assay with DIV30, with ECU and in the assay with FAB9 was “inactive” each time. Besides, the Potency result in the assay on HB3 was “inactive”.

`CC(C)NCC(O)c1ccccc1Cl` (stereo unspecified): the Potency result with CP266, in the assay with CP315, in the assay on CP329 and in the assay on FAB9 was “inactive” in each case. The Potency in the assay on CP286 is 10 µM (active); with CP297 it was 15.1 µM (active); in the assay with DIV14, 6.75 µM (active); in the assay with DIV17, 6.75 µM (active); in the assay on Dd2 it was 11.2 µM (active); in the assay with ECU, 7.94 µM (active). The Potency in the assay on GB4 was 8.49 µM (active).
